An excerpt weighted towards active compounds, which were near 13% of everything screened.
USP8 block: inhibitors of human USP8 deubiquitinase. purified USP8, Ub-rhodamine cleavage fluorescence, 30 min. inhibition, % at 20 µM. Ubiquitin carboxyl-terminal hydrolase 8 (Homo sapiens), P40818. 4.2% of 47,000 active. AID 1645853, 2021
USP17 inh: inhibitors of human USP17 deubiquitinase | AID 1645855, 2021 | purified USP17, Ub-rhodamine cleavage fluorescence, 3 h | Ubiquitin carboxyl-terminal hydrolase 17-like protein 5 (Homo sapiens), A8MUK1 | inhibition, % at 50 µM | 6.5% of 47,000 active
USP28 block: inhibitors of human USP28 deubiquitinase; Ubiquitin carboxyl-terminal hydrolase 28 (Homo sapiens), Q96RU2; purified USP28, Ub-rhodamine cleavage fluorescence, 30 min; inhibition, % at 25 µM; 3% of 47,000 active; AID 1645857, 2021
USP30 block: inhibitors of human USP30 deubiquitinase. Ubiquitin carboxyl-terminal hydrolase 30 (Homo sapiens), Q70CQ3. purified USP30, Ub-rhodamine cleavage fluorescence. inhibition, % at 25 µM. 5.3% of 47,000 active
Target sequence (Q70CQ3 whole entry, looked up): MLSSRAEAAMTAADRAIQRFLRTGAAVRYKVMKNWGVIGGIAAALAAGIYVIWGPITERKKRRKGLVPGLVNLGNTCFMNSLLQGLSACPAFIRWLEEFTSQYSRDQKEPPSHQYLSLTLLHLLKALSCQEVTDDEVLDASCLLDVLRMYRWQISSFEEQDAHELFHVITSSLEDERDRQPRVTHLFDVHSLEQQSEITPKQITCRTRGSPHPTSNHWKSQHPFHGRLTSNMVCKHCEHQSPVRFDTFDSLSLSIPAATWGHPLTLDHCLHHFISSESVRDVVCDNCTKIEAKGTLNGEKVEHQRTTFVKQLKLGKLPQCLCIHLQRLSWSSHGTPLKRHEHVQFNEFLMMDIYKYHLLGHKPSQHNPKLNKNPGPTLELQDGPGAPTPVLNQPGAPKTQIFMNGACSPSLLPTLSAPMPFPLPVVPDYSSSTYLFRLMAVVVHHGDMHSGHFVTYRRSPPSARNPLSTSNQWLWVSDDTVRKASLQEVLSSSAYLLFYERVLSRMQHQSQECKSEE
* hit, by the source's call; i = inactive; x = no result given. No stated cut-off is given here; in the data, active means inhibition above about 30%; inactive means the rest.

SMILES	USP8 block	USP17 inh	USP28 block	USP30 block
COc1ccc(C2/C(=C(\O)c3ccccc3)C(=O)C(=O)N2c2cccc(C(F)(F)F)c2)cc1 (configuration not stated)	-87	x	10	33*
COc1ccc2c(CNCCC3=CCCCC3)c(C(=O)O)n(Cc3ccccc3F)c2c1	18	29	23	40*
O=C(CCSCc1cccc(F)c1)NCCc1ccc(Cl)cc1	7	14	15	37*
c1ccc(-c2nc(NCCCN3CCOCC3)cc(-c3ccccn3)n2)cc1	-7	-28	-19	-46
O=S(Cc1cc(Sc2ccccc2)nc(-c2ccccc2)n1)c1ccccc1 (configuration not stated)	10	3	13	34*
CC(C)CC(=O)Nc1ccc(-n2cnc(C(=O)N3CCCCCC3)c2)nc1	21	3	8	0
Cc1nn(-c2ccc(Cl)cc2)c2[nH]c(=O)c(CNc3ccc4c(c3)OCCO4)cc12	80*	-31	-51	-187
NC(=O)c1cc(-c2csc(NNc3ccccc3)n2)ccc1O	19	47*	3	-61
Cc1ccccc1OCCN1C(=O)C2CN(C(N)=O)CCN2C1=O (configuration not stated)	42*	12	14	31*
COCCCN(Cc1ccco1)C(=O)CSc1nc2ncccc2[nH]1	-36	-13	-12	-57
O=C(NCCN1CCc2ccccc2C1)Nc1ccc(C(F)(F)F)cc1	6	-5	46*	-4
Cc1c(C(=O)NCc2ccc(Cl)cc2)sc2ncnc(N3CCCC3)c12	14	18	31*	43*
Cc1ccc(NC(=O)c2ccccc2)c(=O)n1CC(=O)N1CCN(C2CCCCC2)CC1	21	x	4	22
CCC(NS(=O)(=O)c1ccc(S(=O)(=O)N2CCOCC2)cc1)C12CC3CC(CC(C3)C1)C2 (configuration not stated)	21	14	27	33*
CCc1nc2c(NC(=O)NCc3ccc(OC)cc3)cccn2n1	9	4	8	11
COc1ccccc1C1CC(c2ccccc2)N(C(=O)c2ccccc2)c2ncnn21 (configuration not stated)	-3	-13	-7	-6
O=c1[nH]c(C2CCN(S(=O)(=O)c3ccc(S(=O)(=O)N4CCOCC4)cc3)CC2)nc2c1nnn2Cc1cccc(Cl)c1	35*	7	24	27
O=C(CCn1c(=O)c2ccccc2n(Cc2cc(=O)n3ccccc3n2)c1=O)N1CCc2ccccc2C1	-17	-13	-11	-11
Cc1ccc(C(=O)N2CCC3(C2)C(=O)Nc2ccccc23)cc1F (configuration not stated)	4	3	4	12
Nc1ncnc2c1c(-c1ccccc1)c(-c1ccccc1)n2CCc1ccc(F)cc1	12	44*	0	45*
CCCC(C(=O)Nc1ccc(OC)c(OC)c1)N1Cc2ccccc2C1=O (configuration not stated)	-2	0	0	1
N#Cc1ccc(N2CCN(C(=O)Nc3ccc(Cl)cc3)CC2)nc1	-3	x	1	-85
CC(=O)c1ccc(NC(=O)CC2C(=O)Nc3nc4ccccc4n32)cc1 (configuration not stated)	20	75*	8	-14
Cc1nn(-c2ccccc2)c2c1N=C1C(Cl)=CC(Cl)=CN1C21C(=O)Nc2ccccc21 (configuration not stated)	94*	82*	50*	15
O=C(Nc1noc2ccccc12)c1ccco1	47*	10	17	9
SMILES	USP8 block	USP17 inh	USP28 block	USP30 block
Cc1ccc2nc(NC(=O)c3ccccc3OCc3ccccc3Cl)sc2c1	17	11	11	16
CCC(C)c1ccc(-c2csc(Cn3c(CN4CCN(C)CC4)nc4ccccc4c3=O)n2)cc1 (configuration not stated)	-4	58*	-6	-25
CC(=O)Nc1ccc(S(=O)(=O)N2CCCC2c2ccccc2)cc1 (configuration not stated)	13	3	0	8
CNC(=O)[C@@]12CCCN(c3ncccn3)[C@@H]1CN(Cc1ccccc1F)C2	-3	1	11	20
C[C@@H]1Cc2cc(O)cc(O)c2C(=O)O[C@H](C)CC(=O)OC[C@@H](O)CC(=O)O[C@H](C)Cc2cc(O)cc(O)c2C(=O)O[C@H](C)CC(=O)O1	4	-10	-4	-14
Cc1ccccc1[C@H]1C[C@@H](O)[C@@H](O)[C@@H]1NC(=O)c1cccc(C#N)c1	-20	20	9	47*

Assay outcomes from PubChem.
